PubChem BioAssay AID434962 (The Scripps Research Institute Molecular Screening Center, 2010)
The whole screen tested about 320,000 compounds, of which about 1,300 (0.41%) were called active. The entries come from a sample that favours actives as a whole. A number with no mark means an inactive call.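 Rule for the calls: active = percent inhibition above the average of all tested compounds plus 3 SD, set per screening campaign (cut at about 16% in these data); inactive = the rest.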

These compounds were tested against Insulin-degrading enzyme (Homo sapiens) (UniProt P14735) (assay: cellular IDE Abeta-cleavage inhibition – fluorescence polarization, HEK cells, FAbetaB substrate, primary screen (AID 434962;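 note: IDE supplied by intact live HEK cells; FP after avidin binding of uncleaved biotin substrate so inhibition keeps polarization high; 0% = DMSO wells and 100% = 60 µM reference IDE inhibitor Ii1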)). Conditions: at 5.59 µM, active compounds read high.
Chain of Insulin-degrading enzyme (Homo sapiens) (P14735 whole entry, looked up): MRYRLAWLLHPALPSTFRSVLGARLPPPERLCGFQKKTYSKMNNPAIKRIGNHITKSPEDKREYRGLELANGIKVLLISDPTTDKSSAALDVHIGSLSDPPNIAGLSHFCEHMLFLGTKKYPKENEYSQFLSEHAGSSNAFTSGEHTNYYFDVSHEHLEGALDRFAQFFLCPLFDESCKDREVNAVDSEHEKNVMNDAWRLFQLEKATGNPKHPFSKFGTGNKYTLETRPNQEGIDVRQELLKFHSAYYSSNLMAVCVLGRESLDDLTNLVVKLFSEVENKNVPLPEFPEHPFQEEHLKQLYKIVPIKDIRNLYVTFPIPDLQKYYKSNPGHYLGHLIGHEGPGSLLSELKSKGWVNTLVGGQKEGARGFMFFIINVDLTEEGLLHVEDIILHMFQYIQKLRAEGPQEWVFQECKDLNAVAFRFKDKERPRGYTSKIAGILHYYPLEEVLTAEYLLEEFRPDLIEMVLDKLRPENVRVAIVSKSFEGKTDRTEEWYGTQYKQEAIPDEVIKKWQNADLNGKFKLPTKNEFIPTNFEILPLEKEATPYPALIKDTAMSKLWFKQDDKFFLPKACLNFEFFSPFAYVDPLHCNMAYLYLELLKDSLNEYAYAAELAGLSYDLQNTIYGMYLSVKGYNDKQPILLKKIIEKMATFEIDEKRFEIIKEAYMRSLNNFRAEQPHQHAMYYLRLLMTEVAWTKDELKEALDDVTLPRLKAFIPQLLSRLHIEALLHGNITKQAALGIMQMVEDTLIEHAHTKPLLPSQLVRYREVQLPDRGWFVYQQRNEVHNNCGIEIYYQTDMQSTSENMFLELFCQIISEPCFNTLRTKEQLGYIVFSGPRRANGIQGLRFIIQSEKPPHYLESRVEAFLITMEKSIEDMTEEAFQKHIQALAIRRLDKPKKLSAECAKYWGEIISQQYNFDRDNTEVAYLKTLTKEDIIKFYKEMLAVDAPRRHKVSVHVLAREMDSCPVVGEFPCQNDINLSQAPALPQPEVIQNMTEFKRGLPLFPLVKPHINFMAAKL
CN(C)/C=C/C(=O)c1cnc2sccn2c1=O gave an inhibition of -1.17%.
Work on CC(C)(C)C(=O)Nc1ccc(C(=O)N/N=C/c2ccccc2OC(=O)c2ccc(Cl)cc2Cl)cc1 yielded an inhibition of -0.07%.
For CN(C(=O)COC(=O)c1ccc(Br)o1)c1c(N)n(Cc2ccccc2)c(=O)[nH]c1=O, the inhibition was 5.15%.
For CCN1CCCC1CNc1ncnc2c1[nH]c1ccc(F)cc12 (stereo not drawn), the inhibition was 17% (active).
Compound O=C(O)c1ccccc1C(=O)NC1=NN(c2ccccc2)CC1 has an inhibition of -0.6%.
Work on COc1cc(C(=O)NCC(=O)N2CC=C(c3ccccc3)CC2)cc(OC)c1OC yielded an inhibition of -2.8%.
O=C(NNS(=O)(=O)c1c(F)cc(F)c(Cl)c1F)C12CC3CC(CC(C3)C1)C2 was tested, and the inhibition was -2.1%.
With COc1ccc(NC(=O)C(C)SCc2ccccc2)cc1 (stereo not drawn) the inhibition was -4.67%.
For COc1ccc2nc3n(c(=O)c2c1)-c1ccc(Cl)cc1C(=O)NC3Cc1ccccc1 (stereo not drawn), the inhibition was 4.46%.
Cc1ccccc1CN(c1ccc(C(=O)NCC2CCCO2)cc1)S(C)(=O)=O (stereo not drawn) was tested, and the inhibition was 10.1%.
Compound CN(C(=O)c1cccc(NC(=O)Cc2cccc([N+](=O)[O-])c2)c1)C1CCCCC1 has an inhibition of -2.48%.
For CCN1CCCC1CNC(=O)c1cc2cc(OC)c(OC)cc2[nH]1 (stereo not drawn), the inhibition was 1.37%.
Cc1cc(N2C(=O)C(O)=C(C(=O)c3ccc(C)o3)C2c2ccc(OCc3ccccc3)cc2)no1 (stereo not drawn) gave an inhibition of -9.32%.
FC(F)(F)c1ccc2c3n(nc2c1)CCN=C3c1ccc(Cl)cc1 was tested, and the inhibition was 1.01%.
Compound COc1ccc(NS(=O)(=O)c2ccc(NC(=O)C(C)(C(F)(F)F)C(F)(F)F)cc2)nn1 has an inhibition of 6.58%.
With Cc1ccccc1NC(=O)Cc1nc(COC(=O)c2ccc(C(F)(F)F)cc2)cs1 the inhibition was 7.39%.
In the case of Cc1cc2nc3c(=O)n(Cc4ccccc4)c(=O)[nH]c3nc2cc1N, the inhibition was 20.4% (active).
In the case of C=CCOc1ccccc1NC(=O)CN1C(=O)CNC1=O, the inhibition was -0.94%.
Cc1ccc2nc(/C(C#N)=C\c3ccc(OC(=O)c4cccs4)cc3)[nH]c2c1 was tested, and the inhibition was 6.77%.
In the case of Cc1cc(C)c(/C=C2\C(=O)Nc3ccccc32)[nH]1, the inhibition was 66.2% (active).
Cc1nnc(Sc2nc3c(c(=O)[nH]c(=O)n3C)n2Cc2ccccc2)s1 showed an inhibition of 1.7%.
For Cc1ccnc(N2CCCC(C(=O)NC3CC3)C2)n1 (stereo not drawn), the inhibition was 1.69%.
With CCCCOC(=O)c1ccc(NC(c2ccc(C)cc2)P(=O)(OC)OC)cc1 (stereo not drawn) the inhibition was 7.2%.
Work on O=C(COC(=O)CCOc1ccccc1)Nc1cc(S(=O)(=O)N2CCCCC2)ccc1Cl yielded an inhibition of 5.23%.
With O=C(NC1CCCC1)C(=O)c1c[nH]c2ccccc12 the inhibition was 3.35%.
In the case of COc1ccc(N=C(C)c2sc3ccccc3c2O)cc1, the inhibition was 41.2% (active).
COc1ccc(N2C(=O)/C(=C\c3ccco3)N=C2SCC(N)=O)cc1Cl was tested, and the inhibition was 6.2%.
For CCN1/C(=C/c2ccc3ccc(C)cc3[n+]2CC)Sc2ccccc21, the inhibition was 31.9% (active).
Compound COc1ccc(Br)cc1C(=O)Nc1cccc(C)c1C has an inhibition of 2.56%.
In the case of COc1cccc(CNC(=O)C2CCCN(c3ncnc4c3nc3n4CCCCC3)C2)c1 (stereo not drawn), the inhibition was 8.69%.
CCC(C)N(C(=O)COC(=O)c1nc(Cl)ccc1Cl)C1CCS(=O)(=O)C1 (stereo not drawn) was tested, and the inhibition was 1.33%.
Brc1ccc(C2=CC(c3ccco3)n3ncnc3N2)cc1 (stereo not drawn) was tested, and the inhibition was 5.82%.
Cc1cc(C(C)(C)C)oc1C(=O)N(CC(=O)NC1CCCC1)Cc1ccc(Cl)cc1 was tested, and the inhibition was 6.17%.
For O=C(Nc1ccnn1C1CCN(C/C=C/c2ccc(F)cc2)CC1)C1CCCC1, the inhibition was -2.53%.
With COc1ccc(/C=C(\NC(=O)c2ccccc2)C(=O)NCCN2CCOCC2)cc1OC the inhibition was 0.14%.
In the case of CCCn1c(N)c(C(=O)CSc2nc3ccccc3c(=O)n2-c2ccc(OC)cc2)c(=O)[nH]c1=O, the inhibition was -10.9%.
CC(=O)c1ccc(S(=O)(=O)Nc2ccc(-c3ccc4nncn4n3)cc2)cc1 showed an inhibition of 2.89%.
N#C/C(=C\c1ccc(-c2cccc([N+](=O)[O-])c2)o1)C(=O)NCCN1CCOCC1 gave an inhibition of -0.08%.
COc1ccc(NC(=O)CSc2nnc(C3CC3)n2C)cc1S(=O)(=O)N1CCCCC1 gave an inhibition of 0.43%.
With Cn1c(NC(=O)c2ccco2)c(-c2ccccc2Cl)c(=O)c2ccccc21 the inhibition was -1.57%.
For O=C(N/N=C/c1ccc(OC(=O)c2ccccc2Cl)cc1)c1ccc(O)cc1, the inhibition was 17.1% (active).
Work on COCc1[nH][nH]c(=O)c1C=Nc1ccc(F)cc1F yielded an inhibition of 1.29%.
For NS(=O)(=O)c1cccc(NC(=O)CC23CC4CC(CC(Br)(C4)C2)C3)c1, the inhibition was 2%.
In the case of COc1c(Br)cc2c(C)c(C(=O)N3CCOCC3)oc2c1Br, the inhibition was 3.66%.
For Cc1c(C(=O)Nc2cccc(-c3nnc4n3CCCCC4)c2)oc2ccccc12, the inhibition was 17.2% (active).
COc1ccc2c(-c3ccccc3)cc(SCC(=O)N(C)C3CCS(=O)(=O)C3)nc2c1 (stereo not drawn) showed an inhibition of -3.71%.
With CN1C(C)(C)CC(NC(=O)CCC(=O)NC2CC(C)(C)N(C)C(C)(C)C2)CC1(C)C the inhibition was 0.6%.
Work on O=C(NNC(=O)c1ccc(-c2ccccc2)cc1)Nc1ccccc1 yielded an inhibition of 2.17%.
For CCOC(=O)c1c(C)n(C)c2ccc(OC)c(NS(=O)(=O)CC)c12, the inhibition was -2.79%.
With COc1cccc2cc(C(N)=O)/c(=N\NC(=O)c3ccccc3)oc12 the inhibition was -0.22%.
With COc1cc(/C=C(\C#N)c2nc3c(s2)CC(C)CC3)ccc1O (stereo not drawn) the inhibition was 89.3% (active).
Cc1ccc2c(c1)c1ncnc(N3CCc4ccccc4C3)c1n2C was tested, and the inhibition was 39.7% (active).
Compound CCN1CCCC1Cn1cnc2c([nH]c3cc(OC)ccc32)c1=O (stereo not drawn) has an inhibition of 6.02%.
Cc1ccc(-c2cc(C(=O)N3CCc4ccccc4C3)no2)cc1 gave an inhibition of -0.51%.
Work on O=C(Cn1[nH]c(=O)c2ccccc2c1=O)Nc1cccc(-c2nnc3n2CCCCC3)c1 yielded an inhibition of 7.74%.
N#Cc1c(N2CCCCC2)nc(N)c2c(N)nc(SCC(=O)O)cc12 showed an inhibition of 7.07%.
In the case of CN(C)c1ccc(/C=C2\NC(=S)N(Cc3ccccc3)C2=O)cc1, the inhibition was 99.8% (active).
For CS(=O)(=O)N(Cc1ccccc1)c1ccc(C(=O)NN=C2CCCCCC2)cc1, the inhibition was 18.7% (active).
